# Measurements reported in PubChem BioAssay AID602399 (Sanford-Burnham Center for Chemical Genomics, 2012).
# The campaign covered roughly 360,000 compounds. About 2,800 (0.78%) were called active. Rule as the data show it: active = inhibition above about 26%; inactive = the rest. Shown is part of a subset that was picked to be rich in actives.
# Tested on: Nicotinate-nucleotide adenylyltransferase NadD (Staphylococcus aureus N315)
# Assay: S. aureus NadD enzyme activity blockers – biochemical, colorimetric, uHTS, primary screen (AID 602399)
# Settings: purified NadD enzyme, colorimetric absorbance read-out; at 20 µM; active compounds read high
row,Compound,inhibition
1,CCCCNC(=O)C[C@@H]1C[C@@]2(C(=O)OCC)CCC=C2N(Cc2cccc3ccccc23)C1=O,-3.88% (inactive)
2,O=c1oc(-c2ccccc2NS(=O)(=O)c2ccc(Cl)cc2)nc2ccccc12,10.9% (inactive)
3,O=Nc1c(O)cc(O)c2ccccc12,-0.774% (inactive)
4,Cc1cccc(C2C3=C(CCCC3=O)N=C3c4ccccc4C(=O)C32)c1 (stereo unspecified),3.15% (inactive)
5,CCn1cc(C(=O)NC2CCCCCC2)c(=O)c2cc(S(=O)(=O)N3CCCCC3)ccc21,-1.8% (inactive)
6,O=C(COC(=O)CCCNC(=O)c1ccc(Cl)cc1)Nc1cc(Cl)ccc1Cl,-4.1% (inactive)
7,CCn1cc(CN2CCN(CC(C)(C)C)C(CCO)C2)c2ccccc21 (stereo unspecified),-1.34% (inactive)
8,Nc1ncnc2c1cnn2C1CC(O)C(CO)O1 (stereo unspecified),4.49% (inactive)
9,O=C(N/N=C/C=C/c1ccco1)c1cccs1,5.08% (inactive)
10,Cc1occc1C(=O)NC1CCCN(Cc2ccc(CC(C)C)cc2)C1 (stereo unspecified),-6.31% (inactive)
11,Cc1ccc(N(CC(=O)NCC2CCCO2)C(=O)CNS(=O)(=O)c2ccc(Cl)cc2)cc1 (stereo unspecified),2.66% (inactive)
12,COc1ccccc1CCNC(=O)C1CCN(C(=O)/C=C/c2ccccc2)CC1,1.36% (inactive)
13,O=C(CCN1CCCCC1)N=Nc1c(O)[nH]c2ccccc12,-5.32% (inactive)
14,Nc1nc2c(ncn2[C@@H]2O[C@H](CNS(=O)(=O)N3CCc4ccccc4C3)[C@@H](O)[C@H]2O)c(=O)[nH]1,1.88% (inactive)
15,Cc1nn(C)c(C)c1Sc1ccccc1N,-4.87% (inactive)
16,O=C(COC(=O)/C=C/c1cccc(Cl)c1)NCCc1ccccc1,-11.9% (inactive)
17,O=C(NCC(O)c1nc2ccccc2[nH]1)c1ccc(Br)cc1 (stereo unspecified),-3.28% (inactive)
18,O=C(c1ccccc1)N1CCN(C(=O)c2cc3nc(-c4ccccc4)cc(C(F)(F)F)n3n2)CC1,2.29% (inactive)
19,Clc1ccccc1CSc1nnc(-c2ccco2)c(-c2ccco2)n1,29.3% (active)
20,CCc1ccc2c(c1)C1(NN=C(c3ccccc3)S1)C(=O)N2 (stereo unspecified),3.11% (inactive)
21,Nc1[nH]c(=S)nc2nc(-c3ccccc3)c(-c3ccccc3)nc12,31.3% (active)
22,CC(C)Oc1c(Br)cc(Br)cc1/C=N/NC(N)=S,6.4% (inactive)

row,Compound,inhibition
1,O=C(COc1ccc(/C=N/NC(=O)c2ccc(O)cc2)cc1)Nc1ccc([N+](=O)[O-])cc1,71.1% (active)
2,COC(=O)c1ccccc1NC(=O)C1CCN(C(=O)N2CCOc3ccccc32)CC1,-4.87% (inactive)
3,Cc1ccc(/C=C/C(=O)Nc2ccc([N+](=O)[O-])c(NC(=O)/C=C/c3ccc(C)o3)c2)o1,47.9% (active)
4,COc1ccc(CC(=O)Nc2c3c(nn2-c2cccc(Cl)c2)CS(=O)C3)cc1 (stereo unspecified),5.19% (inactive)
5,O=C(CC1C(=O)NCCN1CC(c1ccccc1)c1ccccc1)NCCc1cn[nH]c1 (stereo unspecified),7.62% (inactive)
6,CCc1nn(CCCC(=O)Nc2ccc(C)c(C)c2)c(=O)c2cc3occc3n12,5.14% (inactive)
7,O=C1C2N=NN(CC(=O)N3N=C(c4cccc5ccccc45)CC3c3ccccc3)C2C(=O)N1c1ccccc1 (stereo unspecified),48.5% (active)
8,Cc1oc2c(C)c3oc(=O)c(CC(=O)N[C@@H](CC(C)C)C(=O)N[C@@H](Cc4ccccc4)C(=O)O)c(C)c3cc2c1C,35.9% (active)
9,CCOC(=O)C(Sc1ncc(C#N)c(N)n1)C(C)C (stereo unspecified),2.12% (inactive)
10,COc1ccccc1-n1c(SCC(=O)O)nc2sc3c(c2c1=O)CCC3,-6.38% (inactive)
11,O=C1N(c2ccccc2)C(=Nc2ccccc2)SC12CC2,-4.95% (inactive)
12,Cc1noc(C)c1NC(=O)Nc1cccc2c1O[C@H](CN(C)C(=O)Nc1ccccc1)[C@@H](C)CN([C@H](C)CO)C2=O,-4.23% (inactive)
13,COc1cc(C2CC(=O)N3CN(Cc4ccccc4)CSC3=C2C#N)ccc1OCc1ccccc1 (stereo unspecified),31.4% (active)
14,COc1ccc(NS(=O)(=O)c2ccc(O)c(C(=O)OCC(=O)NC3CCCCC3)c2)cc1,-4.71% (inactive)
15,CC(=O)NC1(c2cccc(F)c2)CCN(CC(=O)NC(C)C)CC1,-2.5% (inactive)
16,Clc1cccc(-c2nc3nc4ccccc4nc3n2Cc2ccco2)c1,-0.737% (inactive)
17,COc1ccc(Cl)cc1C(=O)NNC(=S)NC1CCCC1,2.3% (inactive)
18,Cc1ccc2sc(NNC(=O)c3ccc4c(c3)OCCO4)nc2c1C,11.1% (inactive)
19,O=C(O)CC/C(=C\c1cc2c(cc1Br)OCO2)c1nc2ccccc2s1,7.94% (inactive)
20,COc1ccc(CC(=O)Nc2sc(Cc3ccccc3)c(C)c2C(N)=O)cc1,-6.77% (inactive)
21,Cc1cccc(N=C2NC(=O)/C(=C/c3cn(C)c4ccccc34)S2)c1,37% (active)
22,Cn1ncc([N+](=O)[O-])c1C(=O)Nc1cc(Cl)ccc1Cl,-3.19% (inactive)

row,Compound,inhibition
1,Clc1ccc(-c2cc(C3CCNCC3)[nH]n2)c(Cl)c1,-5.2% (inactive)
2,CCOc1cc(/C=C2/N=C(c3ccc(C(C)(C)C)cc3)OC2=O)cc(Cl)c1OS(C)(=O)=O,71.7% (active)
3,CC(=O)N(c1ccc2oc(=O)sc2c1)S(=O)(=O)c1ccc(C)cc1,-4.06% (inactive)
4,CC1CN(S(=O)(=O)c2ccc(C(=O)NN3CCN(C)CC3)cc2)CC(C)O1 (stereo unspecified),-3.52% (inactive)
5,C=CCOc1ccc(/C=C/C(=O)OCC(=O)NCC2CCCO2)cc1 (stereo unspecified),0.0871% (inactive)
6,Cc1ccc(Cl)c(NC(=O)CN(C)CC(=O)Nc2ccc(F)c(F)c2F)c1Cl,2.14% (inactive)
7,Cc1c(CN2CCCCC2)c(O)n(CCO)c(=O)c1C#N,-2.39% (inactive)
8,O=C(NC(=O)N1CCSCC1)c1c(Cl)cccc1Cl,17.8% (inactive)
9,COC(=O)c1sccc1NC(=O)CSc1ccccc1NS(=O)(=O)c1cc(Cl)ccc1Cl,8.33% (inactive)
10,O=C(O)CN(Cc1ccco1)S(=O)(=O)c1ccc(F)cc1,-0.327% (inactive)
11,Cc1cccc(NC(=O)c2sc3nc4c(c(-c5ccco5)c3c2N)CCC4)c1,44.6% (active)
12,CCSC1=NCCN1C(=O)c1ccc(S(=O)(=O)N(CC)CC)cc1,3.55% (inactive)
13,COC(=O)c1ccc(COC(=O)c2cnccn2)cc1,-0.176% (inactive)
14,COc1ccc(-n2c(-c3ccc(Cl)cc3)n[nH]c2=S)c(OC)c1,5.69% (inactive)
15,Cc1cc(CNCc2c(C(=O)N(C)Cc3ccccc3)nc3ccccn23)nn1C,-2.9% (inactive)
16,COC(=O)c1ccc(C2NC(=O)NC(C)=C2C(=O)N(C)C)cc1 (stereo unspecified),-2.37% (inactive)
17,COc1ccc(C(=O)c2c(C)c(CCC#N)n3ccccc23)c(OC)c1,-8.39% (inactive)
18,CCOc1cc(/C=C2\C(=N)N3N=C(C)SC3=NC2=O)ccc1OCCOc1ccccc1,22.4% (inactive)
19,CC1=NN(c2cccc(Cl)c2)C(=O)C12CC(C)=C(C)CS2 (stereo unspecified),-3.46% (inactive)
20,N#Cc1ccc(CSc2ncccn2)cc1,-1.45% (inactive)
21,CCCN(c1ccc(C(C)C)cc1)S(=O)(=O)c1c(C)[nH]c(=O)[nH]c1=O,6.85% (inactive)
22,COc1cccc(CN(C)CC(=O)Nc2sc3c(c2C#N)CCC3)c1,-5.48% (inactive)

row,Compound,inhibition
1,Cc1ccc(-c2nc(-c3cccnc3)sc2CC(=O)Nc2ccc(C)c(Cl)c2)cc1,30.9% (active)
2,CCOC(=O)C1=CCC(c2ccc(F)cc2)N(S(=O)(=O)c2ccc(C)cc2)C1 (stereo unspecified),-6.49% (inactive)
3,CCOc1ccc2[nH]c(=O)c(CN(Cc3nnnn3CCc3ccccc3)CC3CCCO3)cc2c1 (stereo unspecified),0.283% (inactive)
4,COc1ccc(Cl)cc1C=CC=NNC(=O)c1ccncc1,9.06% (inactive)
5,CC(C)CC1C(=O)N(Cc2cn(Cc3ccco3)nn2)CCS(=O)(=O)N1Cc1ccc(-c2ccc(Cl)c(Cl)c2)cc1 (stereo unspecified),35% (active)
6,CCCCCCN1C[C@@H](O)[C@H](n2cc(COC(=O)c3ccccc3)nn2)C[C@@H]1c1ccc(Cl)cc1,7% (inactive)
7,C=CCOc1ccccc1NC(=O)CN1C(=O)CNC1=O,-2.12% (inactive)
8,O=C(c1ccc(CS(=O)(=O)c2ccccc2)o1)N1CCN(c2ccccc2)CC1,1.5% (inactive)
9,NNC(=O)c1ccc(COCC(F)(F)C(F)F)cc1,0.345% (inactive)
10,CCOc1ccc2nc(N3CCCN(C(=O)Nc4ccccc4C)CC3)c(C#N)cc2c1,36.8% (active)
11,Cc1[nH]c(N)nc(=S)c1CCCNc1ccccc1,4.24% (inactive)
12,FC(F)(F)C1CCCN(c2nsc3ccccc23)C1 (stereo unspecified),34.7% (active)
13,CC1=NN(C(=O)CCc2ccccc2O)C(O)(C(F)(F)F)C1 (stereo unspecified),17.6% (inactive)
14,CC(=O)c1ccc(Nc2nc(C(N)c3ccccc3Cl)cs2)cc1 (stereo unspecified),-4.95% (inactive)
15,CCC(C)N(C(=O)COC(=O)C1C(C(=O)OC)=C(C)NC(C)=C1C(=O)OC)C1CCS(=O)(=O)C1 (stereo unspecified),1.18% (inactive)
16,CCCNC(=O)C1CC(=O)N(c2ccc(OCc3ccccc3)cc2)C1 (stereo unspecified),0.155% (inactive)
17,COc1cc(/C=C2\C(=N)N3N=C(CC(=O)N4CCOCC4)SC3=NC2=O)cc(OC)c1OC,-3.62% (inactive)
18,CCCn1nnnc1NC(=O)COc1ccc(Cl)cc1C,8.48% (inactive)
19,Cc1ccc(-n2c(C)cc(/C=N/Nc3ccc([N+](=O)[O-])cn3)c2C)c(C)c1,44.4% (active)
20,Cc1cc(O)c(C(=O)/C=C/c2c(F)c(F)c(F)c(F)c2F)c(=O)o1,30% (active)
21,COc1cc(/C=C2\SC(=S)N(Nc3ncc(C(F)(F)F)cc3Cl)C2=O)cc(OC)c1OC,31.2% (active)
22,O=C(COC(=O)C1CCCCC1)Nc1ccc([N+](=O)[O-])cc1,-1.2% (inactive)

row,Compound,inhibition
1,C=C(C)CNC(=S)N/N=C/c1ccccc1OCC(=O)O,11.3% (inactive)
2,CC(CCN1CCN=C1N(C)C)c1ccccc1 (stereo unspecified),-0.906% (inactive)
3,O=C1Nc2ccc(Br)cc2/C1=N/N=C/C1=C(N2CCOCC2)C(=C\c2ccccc2)/CC1,30.5% (active)
4,Nc1cccc(-c2cc(-c3ccccc3)nc(-c3cccc(N)c3)n2)c1,13.8% (inactive)
5,CCOCCCNC(=O)Cc1cc(=O)[nH]c(=O)[nH]1,4.88% (inactive)
6,N#Cc1c(NC(=O)CCCl)sc2c1CCCCC2,-2.84% (inactive)
7,O=C(N1CCOCC1)N(Cc1ccccc1)c1ccccn1,-0.327% (inactive)
8,O=C(CSc1nc(Nc2ccccc2)nc(N2CCOCC2)n1)Nc1cc(Cl)ccc1O,37.7% (active)
9,NC(=O)C1CC(=O)N(c2ccc(OCC(=O)NCc3ccccc3)cc2)C1 (stereo unspecified),1.55% (inactive)
10,Cc1c2cnn(-c3ccccc3)c(=O)c2c(C)n1CCCC(=O)N1CCN(C)CC1,4.17% (inactive)
11,Cc1ccc(S(=O)(=O)N/N=C\c2cc3c(cc2[N+](=O)[O-])OCO3)cc1,-4.98% (inactive)
12,O=C(CSc1nc2ccc(Nc3nc(N4CCOCC4)nc(N4CCOCC4)n3)cc2s1)NCc1ccco1,8.01% (inactive)
13,COc1ccc(OC)c(C(=O)c2coc3ccc(OC)cc23)c1,-4.74% (inactive)
14,O=C1NC(O)CCN1C1CC(O)C(CO)O1 (stereo unspecified),-1.72% (inactive)
15,Cc1ccc(/C=C/C(=O)O)cc1S(=O)(=O)N1CCC(Cc2ccccc2)CC1,-2.42% (inactive)
16,Cc1noc(NS(=O)(=O)c2ccc(NC(=O)c3oc4ccc(F)cc4c3C)cc2)c1C,0% (inactive)
17,COc1ccc(NC(=O)COc2ccc(C(=O)OCC(=O)N(C)C3CCS(=O)(=O)C3)cc2OC)cc1 (stereo unspecified),-2.63% (inactive)
18,O=C(COC(=O)c1cc(=O)[nH]c2ccccc12)Nc1nc(-c2cccc(Br)c2)cs1,42.5% (active)
